Source: PubChem (Broad Institute)
BL2 CD40 inh: inhibitors of CD40-induced NF-kB signaling, primary screen, BL2 cells, luciferase reporter, single point | CD40L-induced, 4 h | inhibition, % at 10 µM | 83,000 compounds, 0.94% hits | AID 1053188, 2014;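 active = mean inhibition of at least 50% with a set share of replicates also reaching that level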;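 note: 0% = neutral control wells and 100% = IKK inhibitor VII at 50 µM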
* = called active by the depositor; [ ] = another dose, or the depositor's remark. This excerpt belongs to a sample that is enriched for hits.

`CO[C@@H]1CN(C)C(=O)c2ccc(NC(=O)Nc3c(C)noc3C)cc2OC[C@H](C)N(C)C[C@@H]1C` gave BL2 CD40 inh -5.8.
Cc1ccc(OCCCCn2cnc3ccccc32)cc1 was read as BL2 CD40 inh 1.2.
N#Cc1ccc(-c2ccc3c(c2)[C@@H]2[C@@H](CCN2C(=O)c2ccc(F)cc2)[C@@H](CO)N3)cc1 was read as BL2 CD40 inh -18.1[25 µM].
For Cc1cc(C)c2c(N)c(C(=O)NN)sc2n1 the results were BL2 CD40 inh -13.8.
`CC(=O)Nc1cccc2c1O[C@@H](CN(C)C(C)=O)[C@H](C)CN(C)C2=O` gave BL2 CD40 inh 12.0.
For N#Cc1cccc(-c2ccc(C3[C@H]4CNC[C@@H]3N4Cc3cccc(F)c3)cc2)c1 (stereo not given in full) the results were BL2 CD40 inh 0.4[25 µM].
`C[C@H]1CN(C)C(=O)c2cccc(N(C)C)c2O[C@H]1CN(C)S(C)(=O)=O` gave BL2 CD40 inh 2.8.
Screening CC(=O)N1C[C@@H]2C(c3ccc(Br)cc3)[C@H](C1)N2Cc1ccc(F)cc1 (stereo not given in full) returned BL2 CD40 inh 4.5.
For Cc1ccsc1C(=O)OCC(=O)c1cc(C)n(C)c1C the results were BL2 CD40 inh 62.4*.
Screening CN1c2ccc(Br)cc2[C@@H]2[C@@H](CCN2C(=O)Nc2ccccc2F)[C@@H]1CO returned BL2 CD40 inh -6.1[25 µM].
`C[C@@H]1CN([C@H](C)CO)C(=O)c2c(c3ccccc3n2C)-c2ccccc2CO[C@@H]1CN(C)Cc1ccc(C(F)(F)F)cc1` gave BL2 CD40 inh 5.7.
For CCN(CC)CCCNc1nc2ccccc2c2[nH]c3ccc(OC)cc3c12 the results were BL2 CD40 inh 103.3*.
Screening C[C@@H]1CN([C@@H](C)CO)C(=O)c2c(c3ccccc3n2C)-c2ccccc2CO[C@H]1CN(C)C(=O)Nc1cccc(C(F)(F)F)c1 returned BL2 CD40 inh 70.4*[25 µM].
CN(C)C(=O)C[C@H]1CC[C@@H]2[C@H](COc3ccc(NC(=O)C4CCCC4)cc3C(=O)N2C)O1 was read as BL2 CD40 inh 7.3.
`C[C@@H]1CN(C)C(=O)c2cc(N(C)C)ccc2O[C@@H]1CN(C)C(=O)OC(C)(C)C` gave BL2 CD40 inh -0.8.
O=C(NC1CCC1)[C@@H]1[C@@H](CO)[C@@H]2Cn3c(ccc(-c4ccccc4)c3=O)[C@H]1N2 was read as BL2 CD40 inh 4.5[25 µM].
CN(C(=O)Nc1ccc(S(=O)(=O)N(C)C)cc1)C1CCCCC1 was read as BL2 CD40 inh -13.3.
For O=C(Nc1ccc(Cl)c(Cl)c1)N[C@H]1CC[C@H](CCn2cc(C3CCCC3)nn2)O[C@H]1CO the results were BL2 CD40 inh 8.7.
`O=C(NC[C@H]1N[C@H](CO)[C@@H]1c1ccc(C2=CCCCC2)cc1)c1ccccc1` gave BL2 CD40 inh -1.2.
`Cc1noc(C)c1S(=O)(=O)N(C)C[C@H]1OCc2ccccc2-c2c(n(C)c3ccccc23)C(=O)N([C@@H](C)CO)C[C@@H]1C` gave BL2 CD40 inh 31.7[25 µM].
Screening O=C(Nc1ncccc1O)c1ccc(OCC2CCCO2)cc1 (stereo not given) returned BL2 CD40 inh 38.9.
For CSc1ncc(Cl)c(C(=O)Nc2cccc3ccccc23)n1 the results were BL2 CD40 inh 2.2.
O=C(CN1C(=O)c2ccccc2S1(=O)=O)Nc1ncccn1 was read as BL2 CD40 inh 7.4.
For CO[C@H](CN(C)S(=O)(=O)c1ccc(Cl)cc1)[C@H](C)CN(Cc1ccccc1Cl)[C@@H](C)CO the results were BL2 CD40 inh 13.6.
COc1ccc(CC2C(=O)NC(C)C(=O)N(C)C3Cc4ccc(cc4)Oc4cc(ccc4O)CC(C(=O)NC(C)C(=O)NC(C)C(=O)N2C)N(C)C3=O)cc1 (stereo not given) was read as BL2 CD40 inh 67.1*.
`CCOC(=O)C1CCN(C2CCN(Cc3nc(-c4ccccc4)no3)CC2)CC1` gave BL2 CD40 inh 3.7.
For Cc1ccc(-c2cc(C(=O)N(C)CC(=O)Nc3ccccc3Br)c3ccccc3n2)o1 the results were BL2 CD40 inh 55.1*.
For O=C(Cc1ccncc1)NCC[C@@H]1CC[C@@H](NC(=O)C2CCCC2)[C@H](CO)O1 the results were BL2 CD40 inh 5.6.
Screening C[C@H](C(=O)N(C)C[C@H]1OCc2ccccc2-c2ccccc2C(=O)N([C@H](C)CO)C[C@@H]1C)c1ccccc1 returned BL2 CD40 inh -4.9.
Screening C[C@H]1CN([C@@H](C)CO)C(=O)c2c(c3ccccc3n2C)-c2ccccc2CO[C@@H]1CN(C)Cc1ccc(-c2ccccc2)cc1 returned BL2 CD40 inh -0.5.
For CC1(C)CC(=Cc2ccccc2[N+](=O)[O-])C(=O)c2ccccc21 the results were BL2 CD40 inh -21.1.
For CCCn1c(C)cc(C(=O)CN2C(=O)c3ccccc3S2(=O)=O)c1C the results were BL2 CD40 inh 52.6*.
CCCNC(=O)[C@@H]1[C@@H](CO)[C@@H]2Cn3c(ccc(-c4ccncc4)c3=O)[C@H]1N2Cc1ccccc1F was read as BL2 CD40 inh 2.2[25 µM].
Screening O=C(Nc1nnc(C2CC2)s1)c1cc2ccccc2o1 returned BL2 CD40 inh -60.5.
`CC(=O)Nc1ccc2c(c1)CC(=O)N(C)C[C@@H](C)[C@H](CN(C)C(=O)NC(C)C)O2` gave BL2 CD40 inh 17.8.
`N#C[C@H]1[C@@H](c2ccccc2C2=CCCC2)[C@@H](CO)N1S(=O)(=O)c1ccccc1` gave BL2 CD40 inh -22.4[25 µM].
COC(=O)c1ccc(OC(=O)CCS(=O)(=O)c2ccc(C)cc2)cc1 was read as BL2 CD40 inh -2.8.
Screening O=C(Nc1ccc(-n2cnnn2)cc1)c1cn2ccccc2n1 returned BL2 CD40 inh -55.0.
Screening CC(C)NC(=O)Nc1ccc2c(c1)C(=O)N(C)C[C@H](C)[C@H](CN(C)C(=O)OC(C)(C)C)O2 returned BL2 CD40 inh 0.0.
Screening CC(C)(C)[S@@](=O)N1Cc2cc(C(=O)NCC(F)(F)F)nc(-c3cccc(-c4cccc(F)c4)c3)c2[C@H]1CCO returned BL2 CD40 inh -12.8[25 µM].
Screening CC(OC(=O)c1cc(Br)ccc1O)C(=O)Nc1ccc(S(=O)(=O)N2CCCC2)cc1 (stereo not given) returned BL2 CD40 inh 65.2*.
Screening N#C[C@H]1[C@H](c2ccc(C#CC3CCCCC3)cc2)[C@H](CO)N1C(=O)Cc1ccccn1 returned BL2 CD40 inh 7.0.
Screening COCC(=O)N1[C@H](CO)[C@H](c2ccc(-c3ccccc3OC)cc2)C12CN(C(C)=O)C2 returned BL2 CD40 inh -6.3[25 µM].
`C[C@H](CO)N1C[C@H](C)[C@@H](CN(C)Cc2ccc3c(c2)OCO3)Oc2ccc(NC(=O)Nc3ccc(C(F)(F)F)cc3)cc2C1=O` gave BL2 CD40 inh 13.5.
CC(C)NC(=O)N(C)C[C@@H]1Oc2ccc(N(C)C)cc2C(=O)N(C)C[C@@H]1C was read as BL2 CD40 inh -25.4.
`O=C(/C=C/c1ccccc1)COC(=O)c1ccccc1` gave BL2 CD40 inh -16.8.
Screening O=C(C#Cc1ccccc1)c1ccccc1 returned BL2 CD40 inh 89.0*.
CCOC(=O)c1c(-c2ccc(C)o2)csc1NC(=O)COC(=O)c1cccs1 was read as BL2 CD40 inh 80.4*.
Screening NC(c1csc(Nc2cc(Oc3ccccc3)ncn2)n1)c1ccccc1Cl (stereo not given) returned BL2 CD40 inh -14.9.
`N#Cc1cccc(-c2ccc3c(c2)[C@@H]2[C@@H](CCN2C(=O)CN2CCOCC2)[C@@H](CO)N3)c1` gave BL2 CD40 inh active[25 µM].
O=C(C[C@H]1C[C@@H]2c3cc(NC(=O)NC4CCCCC4)ccc3O[C@@H]2[C@@H](CO)O1)NCC1CC1 was read as BL2 CD40 inh 6.3.
CC(C)[C@H]1C(=O)N[C@H](c2cccc(Cl)c2)CC=CC[C@@H](C)Oc2ccccc2C(=O)N1C (mixture of isomers) was read as BL2 CD40 inh 3.5[25 µM].
Screening C[C@H]1CCCCO[C@@H](CN(C)Cc2ccncc2)[C@@H](C)CN([C@@H](C)CO)C(=O)c2cc(NS(=O)(=O)c3ccc(Cl)cc3)ccc2O1 returned BL2 CD40 inh 11.2[25 µM].
Screening O=C(Nc1ccc2c(c1)OCCO2)c1ccc2ccccc2n1 returned BL2 CD40 inh -41.9.
COC(=O)C[C@](O)(CCCC(C)(C)O)C(=O)O[C@@H]1C(OC)=C[C@]23CCCN2CCc2cc4c(cc2[C@H]13)OCO4 was read as BL2 CD40 inh 92.3*[25 µM].
